Among the test systems are NCI-H23 lung; NCI-H226 lung; NCI-H322M lung; HOP-62 NSCLC; NCI-H460 lung; HOP-92 NSCLC; NCI-H522 lung; A549/ATCC NSCLC; 786-0 renal; COLO 205 colon.
What all share (test): NCI-60 one-dose screen, 48 h (100 = growth as untreated, 0 = no growth, -100 = all killed)
Holding throughout (details): 10 µM unless noted

Molecules are shown by their SMILES. Compounds without any hit were thinned out: in the full panel of roughly 83,000, 20% have a hit.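 The test compound was applied at a single concentration to cells in 96-well plates for 48 hours, and percent growth was recorded.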 Unmarked numbers belong to inactive results. The source made the active and inactive calls. How the source made its calls: active means growth percent below 10; inactive means the rest.

Turning to `O=C(Nc1ccccc1Cl)Oc1ccc(-c2ccccc2)cc1`, the growth in the assay with NCI-H23 lung is 93.5%; with NCI-H226 lung, 103%; in the assay with NCI-H322M lung it was 114%; with HOP-62 NSCLC, 96.3%; with NCI-H460 lung it was 105%; in the assay on HOP-92 NSCLC, 94.4%. In addition, the growth was 103% in the assay on NCI-H522 lung, 104% with A549/ATCC NSCLC, 97.2% in the assay on 786-0 renal and 127% in the assay with COLO 205 colon.

With `CCOP(=O)(OCC)C1CP(=O)(c2ccccc2)CC(C)=C1Cl` (stereo not given), the growth in the assay on NCI-H23 lung was 91.7%; in the assay on NCI-H226 lung, 99.3%; in the assay with NCI-H322M lung, 97.7%; in the assay on HOP-62 NSCLC it was 97.1%; in the assay on NCI-H460 lung, 113%; in the assay on HOP-92 NSCLC, 93.1%. Moreover, the growth in the assay with NCI-H522 lung is 65.3%; in the assay on A549/ATCC NSCLC, 87.5%; in the assay with 786-0 renal it was 87.8%; with COLO 205 colon, 109%.

For the compound `COc1ccc(/C=N\NC(=O)c2cc(-c3ccc(Br)cc3)n(-c3ccc(S(N)(=O)=O)cc3)n2)cc1`, the growth is 71.7% in the assay on NCI-H23 lung; 77.8% with NCI-H226 lung; 63.1% in the assay with NCI-H322M lung; 48% with HOP-62 NSCLC; 38.5% in the assay on NCI-H460 lung; 46.8% in the assay with HOP-92 NSCLC. Further, the growth was 18.9% with NCI-H522 lung, 52.1% with A549/ATCC NSCLC, 66.9% with 786-0 renal and 62.2% in the assay on COLO 205 colon.

For `COc1cc(/C=N/Nc2ncc(-c3cc4cc5c(cc4o3)OCO5)s2)cc(OC)c1OC`, the growth in the assay on NCI-H23 lung is 53%; in the assay on NCI-H226 lung, 76.9%; with NCI-H322M lung, 103%; in the assay on HOP-62 NSCLC it was 81%; in the assay on NCI-H460 lung, 56.7%; in the assay with HOP-92 NSCLC it was 85.3%. Also, the growth in the assay on NCI-H522 lung was 40%; with A549/ATCC NSCLC, 37.6%; in the assay on 786-0 renal it was 84.5%; in the assay on COLO 205 colon, 46.4%.

Turning to `Cc1ccc(-c2cc(-c3ccccc3C)[nH]c(=O)c2C#N)s1`, the growth in the assay on NCI-H23 lung was 92.4%; in the assay with NCI-H226 lung, 93.1%; with NCI-H322M lung, 79.1%; in the assay on HOP-62 NSCLC, 90.4%; in the assay on NCI-H460 lung it was 98.7%; in the assay on HOP-92 NSCLC, 54%. For the same compound, the growth in the assay on NCI-H522 lung is 87.5%; with A549/ATCC NSCLC it was 87.9%; in the assay on 786-0 renal, 78.8%; with COLO 205 colon, 117%.

On to `COc1ccc2c(c1)CCCN2c1c2ccccc2nc2ccccc12`, for which the growth in the assay with NCI-H23 lung was 15.8%; in the assay on NCI-H226 lung, 12.6%; with NCI-H322M lung it was 45.9%; with HOP-62 NSCLC, 33.2%; in the assay with NCI-H460 lung, 6.18% (active); in the assay on HOP-92 NSCLC, 12.4%. Moreover, the growth in the assay on NCI-H522 lung is -0.944% (active); with A549/ATCC NSCLC, 18.5%; with 786-0 renal it was 28.9%; in the assay on COLO 205 colon, -16.8% (active).

As to `COc1ccc(N=C(c2ccccc2)C2C(=O)c3ccccc3C2=O)cc1`, the growth in the assay on NCI-H23 lung was 99.4%; in the assay with NCI-H226 lung, 96.8%; with NCI-H322M lung, 105%; in the assay with HOP-62 NSCLC, 97%; with NCI-H460 lung, 96.4%; in the assay with HOP-92 NSCLC, -11.2% (active). Besides, the growth in the assay on NCI-H522 lung was 67%; in the assay with A549/ATCC NSCLC, 93.6%; in the assay with 786-0 renal, 97.3%; with COLO 205 colon, 102%.

Regarding `CN1CCN(C(=O)c2c3c(n4ccccc24)C(=O)c2ncccc2C3=O)CC1`, the growth is 26.8% with NCI-H23 lung; 69.5% in the assay with NCI-H226 lung; 47.2% with NCI-H322M lung; 27.3% with HOP-62 NSCLC; 16.4% in the assay with NCI-H460 lung; 85.4% in the assay with HOP-92 NSCLC. For the same compound, the growth in the assay with NCI-H522 lung is 51.7%; in the assay on A549/ATCC NSCLC, 51.3%; in the assay on 786-0 renal it was 56.3%; with COLO 205 colon it was 78.2%.

`N=c1sc(Cc2ccc(Cl)cc2)cn1CC(=O)c1ccc(F)cc1`: the growth was 82.4% with NCI-H23 lung; 83% in the assay on NCI-H226 lung; 76.4% in the assay with NCI-H322M lung; 102% in the assay on HOP-62 NSCLC; 33.7% with NCI-H460 lung; 109% with HOP-92 NSCLC. Further, the growth with NCI-H522 lung is 63.5%; with A549/ATCC NSCLC, 66.7%; in the assay on 786-0 renal it was 86.5%; in the assay on COLO 205 colon, 145%.

On to `NS(=O)(=O)c1cnccc1Oc1cccc2cccnc12`, for which the growth in the assay with NCI-H23 lung was 90.9%; in the assay with NCI-H226 lung, 97.3%; in the assay with NCI-H322M lung, 99.6%; in the assay on HOP-62 NSCLC, 86.8%; in the assay on NCI-H460 lung, 108%; in the assay on HOP-92 NSCLC it was 78.4%. Further, the growth was 95.7% in the assay with NCI-H522 lung, 94.6% in the assay with A549/ATCC NSCLC, 97.7% with 786-0 renal and 103% in the assay on COLO 205 colon.

Regarding `Cc1ccc(C(=O)COc2cccc(/C=C3\Oc4ccccc4C3=O)c2)cc1`, the growth in the assay with NCI-H23 lung is 90.5%; in the assay with NCI-H226 lung it was 80.9%; in the assay on NCI-H322M lung, 101%; with HOP-62 NSCLC, 97.1%; in the assay with NCI-H460 lung it was 119%; in the assay with HOP-92 NSCLC, 89.8%. Moreover, the growth with NCI-H522 lung is 78.2%; with A549/ATCC NSCLC it was 96.9%; in the assay with 786-0 renal, 97.6%; with COLO 205 colon it was 115%.

Take `O=C(CCCCCCSc1nc(-c2ccccc2)cc(-c2ccc(Cl)cc2)n1)NO`: the growth in the assay on NCI-H23 lung is -17.7% (active); with NCI-H226 lung, 2.23% (active); with NCI-H322M lung, 21.3%; in the assay with HOP-62 NSCLC, -9.16% (active); with NCI-H460 lung, 7.04% (active); with HOP-92 NSCLC, -7.58% (active). In addition, the growth is -15.8% (active) with NCI-H522 lung, -23% (active) in the assay on A549/ATCC NSCLC, 1.46% (active) in the assay on 786-0 renal and 20.9% in the assay on COLO 205 colon.

`c1ccc(Nc2nc(-c3ccccn3)cs2)nc1`: the growth was 19.1% in the assay on NCI-H23 lung; -9.64% (active) in the assay with NCI-H226 lung; 27.1% with NCI-H322M lung; 16.4% in the assay on HOP-62 NSCLC; -9.3% (active) in the assay on NCI-H460 lung; 63.6% in the assay on HOP-92 NSCLC. Besides, the growth in the assay on NCI-H522 lung is 26.3%; with A549/ATCC NSCLC, 11.2%; in the assay on 786-0 renal, -2.41% (active); in the assay with COLO 205 colon, 11.5%.

These data come from PubChem BioAssay (NCI).
